Hit rate of the full screen: of about 69,000 compounds, about 8,600 (12%) showed an effect of 50% or more. What follows is part of a selection rich in strong results, with near analogues and random picks from the rest.
test system: Plasmodium berghei; experiment: Screen against P. berghei liver stage (PbLuc), transformed with Luciferase, at 10uM; type: functional, HepG2; details: tested at 10 uM

Row | SMILES | INHIBITION [%]
1 | CCN1C(=O)[C@]2(CC[C@@H]3CN(C(=O)Nc4ccc(F)cc4)C[C@@H]32)N=C1C | 22.2
2 | CS(=O)(=O)NCc1cn2c(n1)CN(Cc1ccoc1)CC2 | -4.02
3 | Cc1ncc(CN2CCN(c3ccc4nncn4n3)C(C)C2)s1 (stereo not given) | 8.64
4 | CCc1cnc(CN(C)C2CCN(CCS(C)(=O)=O)C2)o1 (stereo not given) | 36.8
5 | CN1CCCN(C(=O)c2nc3c(o2)CN(S(C)(=O)=O)C3)CC1 | 41.2
6 | O=c1[nH]c2ncccc2n1C1CCCCC1 | 1.41
7 | CCc1cc(C(=O)N2CCC(c3cc4ncccc4cn3)CC2)on1 | 20.8
8 | Cc1cccc(C)c1NC(=O)NCC1CCCN(C2CCOCC2)C1 (stereo not given) | -15
9 | NC(=O)C1CCCN1C1CCN(C(=O)c2cccc3c2OCO3)CC1 (stereo not given) | 8.59
10 | Cc1cnn(CC2CN(Cc3csc(C4CCCC4)n3)CCO2)c1 (stereo not given) | -6.44
11 | Cc1nn(C)c(Cl)c1CNCc1cccnc1N1CCOCC1 | 41.8
12 | COc1ncccc1NC(=O)N(C1CC1)C(C)C(C)C (stereo not given) | 31.3
13 | CC1(C)[C@@H]2CC=C(CN3CCCn4nc(C(=O)NCCO)cc4C3)[C@H]1C2 | 68.4
14 | CCc1nc(Nc2ccc(C(=O)NC)cc2)c2c(n1)c(C)nn2CC | 18.85
15 | CS(=O)(=O)c1ccc(OCCCN2CCc3cncnc3C2)cc1 | 31.2
16 | COCCN1CC2(CCCN(C(=O)NCCc3cccs3)C2)CCC1=O (stereo not given) | 56.5
17 | CCCc1nc(CNCC2CCCN2c2cccnn2)cs1 (stereo not given) | 48.2
18 | COCCN1CCN(C)C2(CCN(C(=O)c3ccnnc3)CC2)C1=O | 39.4
19 | CCCOc1cccc(OCc2ccon2)c1 | 91.3
20 | CNC(=O)c1ccc(Cn2ccnc2S(C)(=O)=O)cc1 | 20.5
21 | NCc1cnn(-c2ccccc2C(=O)NCCc2ccncc2)c1 | 8.72
22 | CCN(C)c1ccc(CNS(=O)(=O)C2CCOCC2)cc1F | 50.1
23 | Cc1ccc(C(=O)N2C[C@@H]3CN(c4ncccn4)C[C@@H]3C2)cc1 | -13.7
24 | CNCC(=O)N1CC(c2cc(Nc3ncccn3)nc(C)n2)C1 | 29.6
25 | O=C(Nc1cccnc1)[C@H]1CO[C@H]2CCN(c3ncc(F)cn3)C[C@H]2C1 | 25.4
26 | Cc1cc(F)c2c(c1)CCCN2Cc1cc(=O)n(C)c(=O)n1C | -14.2
27 | CS(=O)(=O)N1CCC(C(=O)NCCCn2cc(Cl)cn2)CC1 | 40.3

Row | SMILES | INHIBITION [%]
28 | Cc1ncncc1C(=O)NCCN1CCC(C)CC1 | -51.6
29 | O=C(c1cccc2ccnn12)N1CCC[C@H]1CN1CCCC1 | 19.8
30 | CC(C)c1noc(-c2ccnc(-n3cnc(C(=O)O)c3)c2)n1 | -8.35
31 | O=C(CCN1CCOCC1)Nc1cccc(CNCc2cccs2)c1 | 49.2
32 | Cc1noc(C)c1CN(C)Cc1csc(-c2ccc(C(C)C)cc2)n1 | 91.1
33 | OCCN1CCN(Cc2coc(-c3ccccc3Cl)n2)CC1 | -113
34 | Cc1nn(CCO)c(C)c1-c1cc(C(C)(C)C)nc(N)c1C#N | -0.71
35 | CN1C(=O)C2(CCN(CC3CC3)CC2)c2ccccc21 | 30.7
36 | Cc1nc(C2CCCN2C(=O)c2ccc(N(C)C)nn2)no1 (stereo not given) | -16.98
37 | Cc1noc(C2CCCCN2C(=O)NCc2ccco2)n1 (stereo not given) | 26.4
38 | CCN(CC)S(=O)(=O)N1CCCC(c2ccc(C(=O)O)cc2)C1 (stereo not given) | 36.8
39 | Cc1noc([C@@]23CCO[C@@H]2CCN(S(=O)(=O)c2cccnc2)C3)n1 | 44.8
40 | c1ccc(-c2nc(CN3CCOC(Cn4cncn4)C3)cs2)cc1 (stereo not given) | 18.2
41 | CCOC(=O)[C@]12CCCN(Cc3cccs3)C[C@H]1CN(C(C)=O)C2 | 51.4
42 | CC1(C)Cc2ccc(C(=O)NC3CCOCC3)c(O)c2O1 | -42.8
43 | O=C(c1ccc(Cl)cc1)N1CC2(CCNC2)OCc2ccccc21 (stereo not given) | 39.1
44 | CC(=O)N[C@@H]1CN(C(=O)CC2CCOCC2)C[C@H]1O | -5.8
45 | CCc1nnc(CN(CC)C(=O)C(C)n2ccnc2C(C)C)o1 (stereo not given) | 30.3
46 | CN1CCN(C(=O)Cc2ccsc2)Cc2cccnc21 | 64.9
47 | C[S+]([O-])c1ccc(CNc2ccc(F)cc2OC(F)F)cc1 (stereo not given) | 38.5
48 | COc1cc(C(=O)N(Cc2ccc(F)cc2)C2CC2)cc2c1OCCO2 | 13.4
49 | Cc1nc(C)n(C2CCCN(C(=O)c3c[nH]c(C(C)C)n3)C2)n1 (stereo not given) | 40.9
50 | CN1CCCN(C(=O)c2nc3sccn3c2-c2ncc[nH]2)CC1 | -16
51 | N#Cc1ccc(CN2CCN(Cc3ccncc3Cl)CC2=O)cc1 | 25.7
52 | c1ccc(OCc2nnc3n2CCN(CC2CC2)C3)nc1 | 39.3
53 | CN(CCC#N)C(=O)Cn1cnc2c(Br)cccc2c1=O | 11.9
54 | COCCC(=O)N1CCCC(CCC(=O)Nc2ccc(Cl)cc2)C1 (stereo not given) | 57.2

Row | SMILES | INHIBITION [%]
55 | CO[C@H]1CN(C(=O)c2cccnc2)[C@@H]2CCCO[C@H]12 | -14.7
56 | O=C(C1CN(CC2CC2)CC12CCOCC2)N1CCOCC1 (stereo not given) | -7.24
57 | Cc1cncc(C2CCN(Cc3cnc(C)nc3)CC2)n1 | 36.44
58 | Cc1nc(C(=O)N2CCCC(c3ccc4sc(N)nc4n3)C2)co1 (stereo not given) | 5.56
59 | O=S(=O)(NCCn1cc(C2CCCNC2)nn1)c1ccc(Cl)cc1 (stereo not given) | 35.4
60 | CN(C)c1ncccc1CNC(=O)N1CCCC1c1cccs1 (stereo not given) | 4.71
61 | Cn1ccc(C(=O)NCc2cccc(N3CCCCC3=O)c2)cc1=O | 45.9
62 | CCN(CC)C1CCN(C(=O)c2cc3cc(C)cc(C)c3nc2C)CC1 | 1.05
63 | CC(=O)NCC(=O)N1CCOC2(CCCN(c3ccc(C)nn3)C2)C1 (stereo not given) | 8.74
64 | CCc1cnc(COc2ccc(OC3CCCCNC3=O)cc2)o1 (stereo not given) | 78.4
65 | CN(C)C(=O)NCc1cc2n(n1)CCCN(CC1[C@H]3CNC[C@@H]13)C2 (stereo not given in full) | -14.6
66 | COCC1CN(C(=O)c2ccoc2C)Cc2nccn2C1 (stereo not given) | 35.3
67 | CC(C)C[C@H]1CN(c2nc3c(cc2C(N)=O)CCC3)CC[C@@]1(C)O | -22.5
68 | Fc1ccccc1CN1C[C@H](OCC2CCOCC2)[C@H]2OCCC[C@H]21 | -28.8
69 | CCN1CCN(C(=O)c2cc(-c3ccc(C)o3)n[nH]2)[C@H]2CS(=O)(=O)C[C@H]21 | -1.04
70 | Cc1ncsc1C(=O)OCC1CCN(c2ccccc2)C1 (stereo not given) | 89.4
71 | CC(=O)N1CC2(CCN(C(=O)C3CC3)CC2)c2cc(C)ccc21 | 84.5
72 | O=C(NCCC1=CCCCC1)NC1CCCc2c1cnn2CCO (stereo not given) | 62
73 | O=C(N1CCCO1)[C@@]12CCO[C@@H]1CCN(Cc1ccsc1)C2 | 14.5
74 | CC(CNC(=O)c1cc(Cl)ccc1F)N1CCCC1 (stereo not given) | 33.8
75 | CCN(Cc1cccc(C(=O)Nc2cn(C)nn2)c1)[C@H]1COC[C@@H]1O | 35.7
76 | CCNC(=O)CCN1CCC(c2cc(N3CCOCC3)nc(C)n2)CC1 | 38.5
77 | CC(C)[C@@H]1CN(c2ncc(F)cn2)C[C@H]1NS(=O)(=O)N(C)C | 41.7
78 | Cc1nn(C)c(C)c1NC(=O)CN1CCCC1c1c(C)nn(C)c1C (stereo not given) | 28.8
79 | O=C(NCCCn1ccnc1)N1CCCC1c1ccsc1 (stereo not given) | 28.4
80 | O=C([C@H]1COC[C@H]2CN(C3CCCC3)C[C@H]21)N1CCOCC1 | 74.7
81 | Cn1cc(C[C@H]2[C@H](O)CCN2Cc2ccc3c(c2)OCO3)cn1 | 22.9

Row | SMILES | INHIBITION [%]
82 | CCc1ncc2c(n1)CN(CC(=O)Nc1cc(C)on1)CC2 | -7.31
83 | CCC(C)(C)NC(=O)Cn1nnc(CN(C)C(=O)c2ccccc2)n1 | 29.6
84 | COc1ccc(CN2CCc3ncnc(C4CC4)c3CC2)cc1 | 47.4
85 | CC(C)c1nc(CC(=O)Nc2nc(CN3CCCCCC3)cs2)cs1 | 59.7
86 | COCC(=O)N1C[C@@H](O)[C@H](N2CCN(c3ccccc3)CC2)C1 | 12.39
87 | Cc1ccc(CN2CCC3(CC2)C(=O)NCCN3CC2CC2)o1 | 89.3
88 | Cc1csc(NC(=O)CN2CCc3c(nc(C4CC4)n3C)C2)n1 | 67.4
89 | CCN(CC)CCNC(=O)c1cnc(-c2ccccc2)nc1 | -8.07
90 | Cc1nn(C)c(C)c1CC(=O)N1CCCC(n2cccn2)C1 (stereo not given) | 7.13
91 | CC(C(N)=O)n1nc(-c2cccs2)cc(N)c1=O (stereo not given) | 17.4
92 | CC(C)c1nsc(N2CCCOCC2)n1 | 61.6
93 | O=C(NCC1CC1)C1CN(Cc2cccs2)Cc2ccnn2C1 (stereo not given) | -19.1
94 | CN1[C@@H]2CC[C@H]1CN(C(=O)c1sccc1S(N)(=O)=O)CC2 | 8.74
95 | COc1ccc(C(=O)COc2coc(CN3CCCCC3)cc2=O)cc1 | 44.9
96 | COc1c(Br)c(C(=O)NC2CCCC2)nn1C | 71.4
97 | O=C(CCc1ccc(Cl)cc1)N[C@@H]1CC[C@@H](O)[C@@H]1O | 45.75
98 | COc1ccc(Br)c(C(=O)NCC2CCN(S(=O)(=O)C3CC3)CC2)c1 | 38.5
99 | N#CCCN(Cc1cccnc1)C(=O)c1ccc(OCC2CC2)cc1 | -92.2
100 | CC(=O)N1CCCCCC1C1CCN(Cc2nnc(C(C)(C)C)o2)CC1 (stereo not given) | 66.5
101 | CCCOC(=O)N1CCCC(c2nnc(CN3CCOCC3)n2C)C1 (stereo not given) | 31.2
102 | CCCS(=O)(=O)N1CCN(c2ccnc(N3CCCCC3)n2)CC1 | 59.8
103 | c1ccc(CO[C@@H]2CO[C@@]3(CCN(Cc4ccccn4)C3)C2)nc1 | 1.58
104 | NCc1n[nH]c(-c2ccc(Br)cc2)n1 | -34.4
105 | CCc1ccc(C(=O)NC(C)c2ccc(S(C)(=O)=O)c(F)c2)o1 (stereo not given) | 6.33

Reference: ChEMBL document CHEMBL4513216, “Probing the Open Global Health Chemical Diversity Library for Multistage-Active Starting Points for Next-Generation Antimalarials” (ACS Infect Dis, 2020)
